Several values for one entry are separate records, joined by “and”; a condition that tells them apart may be missing. Equal entries are not always repeated. Records with an inconclusive call do not appear. Activity calls are given as the source filed them. Unless noted, no stated cut-off is given here; in the data, active means inhibition above about 80%; inactive means the rest.
Key:
[1] = liver-stage malaria parasite growth inhibition, primary screen, cell-based, HepG2, luciferase luminescence, HepG2 viability (AID 624349; in the data active means parasite load remaining mostly below about 12%, no sharp cut-off; inactive means mostly above about 10%;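 further: 100% = mean of DMSO negative control wells on the same plate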); conditions: P. berghei liver stage in HepG2, luciferase luminescence, concentration not given here; parasite load remaining: stronger effect = lower value; viability: measured here: HepG2 viability without parasites
[2] = viability loss in pontine glioma line – cell-based, SU-DIPG-XXV, MIPE5.0, CellTiter-Glo, qHTS, dose response (AID 1347065; cut-off not given, nearly all actives have AC50 up to about 26 µM;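 further: cells exposed to compound for 48 hours before ATP readout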); conditions: CellTiter-Glo ATP luminescence
[3] = LFS_MB_1R medulloblastoma cell growth inhibition, synergistic combos for chromothripsis tumors, cisplatin or BGB combos (AID 1671452); conditions: LFS_MB_1R medulloblastoma cells, stronger effect = higher value;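 further: cells exposed for 96 hours before readout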
[4] = CRL2098 osteosarcoma cell growth inhibition, synergistic combos for chromothripsis tumors, BGB or cisplatin IC20 combos (AID 1671454); conditions: CRL2098 osteosarcoma cells, drug combinations, stronger effect = higher value;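 further: cells exposed for 96 h before readout; 0% = vehicle DMSO and 100% = killing by high DMSO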
[5] = HD-MB03 medulloblastoma cell growth inhibition, synergistic combos for chromothripsis tumors, BGB or cisplatin IC20 combos (AID 1671455; in the data active means inhibition above about 83%;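 further: 0% = vehicle DMSO and 100% = high DMSO as cytotoxic control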); conditions: HD-MB03 medulloblastoma cells, stronger effect = higher value
[6] = UWB1.289 ovarian carcinoma cell growth inhibition, synergistic combos for chromothripsis tumors, BGB or cisplatin combos (AID 1671456); conditions: UWB1.289 ovarian carcinoma cells, stronger effect = higher value;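 further: cells exposed to compound for four days; 0% = vehicle DMSO and 100% = killing by high DMSO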
[7] = LFS_MB_2R medulloblastoma cell growth inhibition, synergistic combos for chromothripsis tumors, cisplatin combos (AID 1671457); conditions: LFS_MB_2R medulloblastoma cells, stronger effect = higher value;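 further: cells exposed to compound for four days before readout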
[8] = UWB1.289_BRCA1 ovarian cancer growth, cell-based, BGB or cisplatin combinations (AID 1671459); conditions: UWB1.289 BRCA1 ovarian carcinoma, drug combinations, stronger effect = higher value
[9] = human astrocyte viability loss, single and combined drugs, cytotoxicity control for chromothriptic childhood tumor combination screen, cell-based, BGB or cisplatin IC20 combos (AID 1671460); conditions: Human astrocytes, drug combinations, stronger effect = higher value;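 further: cells exposed to compounds for 96 hours before viability readout; 0% = vehicle and 100% = killing control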
[10] = growth inhibition of DIPG glioma cells, dose response, cell-based, SU-DIPG-XIII, MIPE5.0, CellTiter-Glo, qHTS (AID 1347064; cut-off not given, nearly all actives have AC50 up to about 23 µM;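 on AC50: cells exposed to compound for 48 hours before the viability read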); conditions: SU-DIPG-XIII viability, CellTiter-Glo ATP luminescence
[11] = test system: Neuropilin-2 / VEGF-C interaction (human); test: inhibitors of NRP2–VEGF-C binding, biochemical, microplate binding format, z-score (AID 743281; call rule not given here); conditions: microplate NRP2/VEGF-C binding assay; stronger effect = lower value
[12] = antimalarial activity against Dd2 strain (AID 2302;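 active means growth inhibition above 50% at the single 2 µM test dose, taken to imply half-maximal potency below 2 µM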;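 further: 0% = DMSO untreated growth and 100% = chloroquine plus artemisinin killed control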); conditions: P. falciparum Dd2 in RBCs, LDH growth readout, 72 h; at 2 µM; stronger effect = higher value
[13] = HepG2 cytotoxicity, primary screen, cytotoxicity control for P. falciparum antimalarial project, cell-based, ATP luminescence (AID 2303;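 active means inhibition above 50%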;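 further: 0% = DMSO wells and 100% = digitonin-killed cells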); conditions: HepG2 viability, 24-48 h, at 10 µM, stronger effect = higher value
[14] = molecular target: L-lactate dehydrogenase (Plasmodium falciparum (isolate CDC / Honduras)) (UniProt Q27743); test: PfLDH activity inhibition – cell lysate, 3D7 strain, counter-screen for P. falciparum growth inhibition project (AID 2304; call rule not given here;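 further: 0% = vehicle and 100% = reference inhibitor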); conditions: P. falciparum 3D7 crude extract, LDH APAD/NBT absorbance; at 2 µM; stronger effect = higher value
L-lactate dehydrogenase (Plasmodium falciparum (isolate CDC / Honduras)), sequence (Q27743 whole entry, looked up): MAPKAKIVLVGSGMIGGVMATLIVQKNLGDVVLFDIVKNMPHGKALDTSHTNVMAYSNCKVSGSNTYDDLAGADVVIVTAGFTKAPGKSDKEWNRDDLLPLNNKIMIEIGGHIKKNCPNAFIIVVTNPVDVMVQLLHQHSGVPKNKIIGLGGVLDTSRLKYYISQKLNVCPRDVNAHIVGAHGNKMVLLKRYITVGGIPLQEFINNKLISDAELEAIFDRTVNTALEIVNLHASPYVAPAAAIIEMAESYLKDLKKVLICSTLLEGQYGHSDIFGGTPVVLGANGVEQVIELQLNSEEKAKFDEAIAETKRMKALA

[15] = inhibition of 3D7 malaria parasite growth – strain 3D7 (AID 2306; call rule not given here;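 further: 0% = DMSO wells and 100% = chloroquine plus artemisinin control wells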); conditions: P. falciparum 3D7 erythrocytic growth, LDH absorbance, 72 h; at 2 µM; stronger effect = higher value
[16] = protection against mutant huntingtin cytotoxicity, PC12 cells, LDH release (AID 1610); conditions: PC12 mutant huntingtin toxicity, final LDH at 4 uM, stronger effect = lower value
[17] = enhancers of SMN2 over SMN1 splicing, cell-based, SMN2/SMN1 luciferase reporters (AID 1598; call rule not given here); conditions: SMN2 vs SMN1 luciferase splicing reporter cells, at 10 µM; SMN1 luciferase ratio: measured here: SMN1 luciferase reporter average; SMN2 luciferase ratio: measured here: SMN2 luciferase reporter average, stronger effect = higher value; SMN2/SMN1 luciferase ratio: stronger effect = higher value
[18] = modifiers of HSF1 nuclear foci, imaging, Selleck Cancer Library (AID 1347162; in the data active means plate-normalised HSF1 focus index below about 0.46); conditions: human cells, at 10 µM; SSMD: measured here: HSF1 foci SSMD mean; cell count: measured here: cell number; plate-normalised HSF1 focus index: stronger effect = lower value
[19] = measured here: combination with BGB IC40, at 0.05 µM
[20] = measured here: combination with cisplatin, at 0.5 µM
[21] = measured here: combination with cisplatin, at 5 µM
[22] = measured here: combination with BGB at IC20, at 0.5 µM
[23] = measured here: combination with cisplatin at IC20, at 0.5 µM
[24] = measured here: combo with BGB at IC20, at 0.5 µM
[25] = measured here: combo with cisplatin at IC20, at 0.5 µM
[26] = measured here: inhibition with BGB combination, at 0.05 µM
[27] = measured here: inhibition with cisplatin combination, at 0.05 µM
[28] = BGB combination, concentration series, at 5 µM
[29] = cisplatin combination, concentration series, at 5 µM
[30] = measured here: combo with BGB IC20, at 0.5 µM
[31] = measured here: combo with cisplatin IC20, at 0.5 µM

For `S=c1nc[nH]c2nc[nH]c12`, the parasite load remaining [1] was 27.1% (inactive) and 38.1% (inactive) and 20.6% (inactive), the viability [1] was 73.4% and 55.1% and 57.4% and the AC50 [2] was 5250 nM (active). For the same compound, the inhibition ([3]; at 0.5 µM) was -9.9% (inactive) and -33.2% (inactive) and -36.1% (inactive), the inhibition [3, 19] was 14.7% and -35.7% and -8.62% and the inhibition [3, 20] was -4.25% and -33.8% and -75.5%. The inhibition [3, 21] was -15.4% and -37% and -57.5%, the inhibition ([4]; at 0.5 µM) was -2.69% (inactive) and -57.6% (inactive) and -53.9% (inactive) and the inhibition [4, 22] was -5.16% and -41% and -65.5%. The inhibition [4, 23] was -32% and -63.9% and -65.9%, the inhibition ([5]; at 0.5 µM) was -4.55% (inactive) and -3.29% (inactive) and -17.6% (inactive) and the inhibition [5, 24] was -4.3% and -15.6% and -16.3%. The inhibition [5, 25] was -5.54% and 2.44% and -26.8%, the inhibition ([6]; at 0.5 µM) was 57.7% (inactive) and 56.2% (inactive) and 56.1% (inactive) and the inhibition [6, 26] was -14.8% and -13.6% and -15.6%. The inhibition [6, 27] was -7.08% and -3.38% and -9.93%, the inhibition ([7]; at 0.5 µM) was -7.19% (inactive) and -1.38% (inactive) and -2.98% (inactive) and the inhibition [7, 20] was -15.5% and -27.1% and 4.18%. The inhibition [7, 21] was -9.32% and -12.4% and -4.44%, the inhibition [8, 28] was 95.7% and 91.5% and 93.1% and the inhibition ([8]; at 0.5 µM) was 63.6% (inactive) and 53.4% (inactive) and 47.8% (inactive). The inhibition [8, 29] was 100% and 93.5% and 94.9%, the inhibition ([9]; at 0.5 µM) was 13.8% (inactive) and -4.07% (inactive) and -10.8% (inactive) and the inhibition [9, 30] was 14.2% and -8.32% and -0.26%. The inhibition [9, 31] was 3.43% and 3.12% and -27.4%.

With `CC(C)Cc1ccc(C(C)C(=O)O)cc1` (configuration not stated) the outcome [10] was “inactive” and the outcome [2] was “inactive”.

For `CC(=O)OCC(CCn1cnc2cnc(N)nc21)COC(C)=O`, the z-score [11] was -0.315 (inactive), the outcome [2] was “inactive” and the inhibition ([3]; at 0.5 µM) was -6.39% (inactive). The inhibition [3, 19] was -41.8%, the inhibition [3, 20] was -15.8% and the inhibition [3, 21] was -6.32%. For the same compound, the inhibition ([4]; at 0.5 µM) was -1.73% (inactive), the inhibition [4, 22] was -9.88% and the inhibition [4, 23] was -30.1%. The inhibition ([5]; at 0.5 µM) was -9.43% (inactive), the inhibition [5, 24] was -6.57% and the inhibition [5, 25] was -14.8%. The inhibition ([6]; at 0.5 µM) was 5.6% (inactive), the inhibition [6, 26] was -6.88% and the inhibition [6, 27] was -9.39%. The inhibition ([7]; at 0.5 µM) was -19.1% (inactive), the inhibition [7, 20] was -22.6% and the inhibition [7, 21] was -72.7%. The inhibition [8, 28] was -1.67%, the inhibition ([8]; at 0.5 µM) was -3.29% (inactive) and the inhibition [8, 29] was 11.9%. For the same compound, the inhibition ([9]; at 0.5 µM) was 8.43% (inactive), the inhibition [9, 30] was 10.6% and the inhibition [9, 31] was -5.87%.

For `CCc1nc(N)nc(N)c1-c1ccc(Cl)cc1`, the growth inhibition [12] was 0% (inactive) and -1% (inactive), the inhibition [13] was 66% (active) and 71% (active) and the inhibition [14] was -5% (inactive) and 5% (inactive). For the same compound, the growth inhibition [15] was 94% (active) and 93% (active).

For `C/C=C/C(=O)N(CC)c1ccccc1C`, the z-score [11] was -0.426 (inactive) and the outcome [10] was “inactive”.

In the case of `c1ccc2[nH]c(-c3cscn3)nc2c1`, the outcome [2] is reported as “inactive”.

In the case of `Cc1ccc(C)c(OCCCC(C)(C)C(=O)O)c1`, the outcome [2] is reported as “inactive”.

In the case of `COC1=CC(=O)C[C@@H](C)[C@]12Oc1c(Cl)c(OC)cc(OC)c1C2=O`, the parasite load remaining [1] is reported as 86.5% (inactive) and 55.9% (inactive) and 116% (inactive) and the viability [1] is reported as 139% and 48% and 184%.

For `COC(=O)Nc1nc2ccc(C(=O)c3ccccc3)cc2[nH]1`, the AC50 [10] was 417 nM (active) and the AC50 [2] was 332 nM (active).

For `CCn1cc(C(=O)O)c(=O)c2cc(F)c(N3CCN(C)CC3)cc21`, the z-score [11] was -1.05 (inactive), the inhibition ([3]; at 0.5 µM) was -35.2% (inactive) and -9.17% (inactive) and the inhibition [3, 19] was -12.2% and -6.93%. For the same compound, the inhibition [3, 20] was -66.1% and -0.499%, the inhibition [3, 21] was -52.8% and 11.3% and the inhibition ([4]; at 0.5 µM) was -41.2% (inactive) and 7.78% (inactive). The inhibition [4, 22] was -48.5% and 10.5%, the inhibition [4, 23] was -57.7% and 40.3% and the inhibition ([5]; at 0.5 µM) was -16.4% (inactive) and 1.14% (inactive). The inhibition [5, 24] was -17.4% and 6.49%, the inhibition [5, 25] was -24.9% and -8.23% and the inhibition ([6]; at 0.5 µM) was -8.81% (inactive) and 8.67% (inactive). For the same compound, the inhibition [6, 26] was -24.8% and -1.17%, the inhibition [6, 27] was -21.6% and 2.48% and the inhibition ([7]; at 0.5 µM) was -5.46% (inactive) and 1.79% (inactive). The inhibition [7, 20] was 3.08% and 3.79%, the inhibition [7, 21] was -14.9% and -26.1% and the inhibition [8, 28] was -6.71% and 0.813%. The inhibition ([8]; at 0.5 µM) was -17.9% (inactive) and 5.05% (inactive), the inhibition [8, 29] was -12.6% and 1.69% and the inhibition ([9]; at 0.5 µM) was -3.63% (inactive) and -0.44% (inactive). For the same compound, the inhibition [9, 30] was 1.4% and 4.59% and the inhibition [9, 31] was -18.3% and 1.72%.

Work on `CN(C)CCOC(c1ccc(Cl)cc1)c1ccccn1` (configuration not stated) yielded a normalised LDH release [16] of 0.839.

With `NC(=O)N1c2ccccc2CC(=O)c2ccccc21` the z-score [11] was 0.598 (inactive).

For `COc1cc2nc(N(C)CCCNC(=O)C3CCCO3)nc(N)c2cc1OC` (configuration not stated), the z-score [11] was -0.33 (inactive).

In the case of `CN(C)CCc1c[nH]c2ccc(C[C@H]3COC(=O)N3)cc12`, the parasite load remaining [1] is reported as 65.6% (inactive) and 76.6% (inactive) and 61% (inactive), the viability [1] is reported as 90.7% and 99.3% and 74.3% and the z-score [11] is reported as -0.511 (inactive).

For `CO[C@@]1(NC(=O)Cc2cccs2)C(=O)N2C(C(=O)O)=C(COC(N)=O)CS[C@@H]21`, the SMN1 luciferase ratio [17] was 1.2, the SMN2/SMN1 luciferase ratio [17] was 1.24 (active) and the SMN2 luciferase ratio [17] was 1.48.

For `CC(C)(C)NCC(O)COc1cccc2c1C[C@H](O)[C@H](O)C2` (some centres not stated), the parasite load remaining [1] was 69.2% (inactive) and 72.2% (inactive) and 65.4% (inactive) and the viability [1] was 124% and 85.6% and 141%.

In the case of `NC(=O)c1cnccn1`, the outcome [10] is reported as “inactive” and the outcome [2] is reported as “inactive”.

For `Nc1ncn([C@@H]2O[C@H](CO)[C@@H](O)[C@H]2O)c(=O)n1`, the parasite load remaining [1] was 162% (inactive) and 170% (inactive) and 176% (inactive), the viability [1] was 101% and 77.2% and 95% and the AC50 [10] was 1660 nM (active). The AC50 [2] was 2090 nM (active), the SSMD [18] was 1.14 and the cell count [18] was 7120. The plate-normalised HSF1 focus index [18] was 1.04 (inactive).

In the case of `OCCN1CCN(CCCN2c3ccccc3Sc3ccc(C(F)(F)F)cc32)CC1`, the z-score [11] is reported as 0.247 (inactive), the AC50 [10] is reported as 9340 nM (active) and the AC50 [2] is reported as 7420 nM (active).

For `Cc1ncc([N+](=O)[O-])n1CC(C)O` (configuration not stated), the parasite load remaining [1] was 136% (inactive) and 103% (inactive) and 36% (inactive), the viability [1] was 85.3% and 77% and 71% and the z-score [11] was 0.376 (inactive).

From PubChem BioAssay
